Compound activity as filed in PubChem.
Hits are enriched below; roughly 7.1% of the tested compounds scored in any of these assays.
MCF10A rerep – A quantitative high throughput screen for small molecules that induce DNA re-replication in MCF 10a normal breast cells. AID 624296, 2012. Potency, µM (highest dose often 46.1 µM), actives largely listed as activators. 350,000 compounds, 2.9% hits. MCF 10A DNA re-replication, Hoechst nuclear intensity, 48 h; further: nearly all actives have a fitted effect of over 50% in size
ELG1 genotoxic – qHTS screen for small molecules that induce genotoxicity in human embryonic kidney (HEK293T) cells expressing luciferase-tagged ELG1; AID 504466, 2011; Potency, µM (top dose mostly 46 µM), most hits filed as activators; HEK293T ELG1-luciferase reporter, luminescence, 16 h; 330,000 compounds, 1.3% hits; further: nearly all actives have a fitted effect of over 60% in size
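ELG1-luciferase HEK293T cells, 2,000/well; compound pinned in; 16 hr, 37 °C, 5% CO2; ONE-Glo, 30 min RT; luminescence on CCD imager.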
p53 reactivation – qHTS assay for re-activators of p53 using a Luc reporter | H1299 p53-A138V BP100-luciferase reporter, luminescence, 24 h | Potency, µM (highest dose often 92.2 µM), usual class: activators | 320,000 compounds, 0.063% hits; further: nearly all actives have a fitted effect of over 45% in size
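H1299 (p53-null), stable ts p53-A138V + BP100-Luc; 1000 cells/well, Opti-MEM/10% FBS; cpd 4 pt, 1:5; 24 h, 37 deg C, 5% CO2; detection reagent 10 min RT; luminescence.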
SW480 rereplic – A quantitative high throughput screen for small molecules that induce DNA re-replication in SW480 colon adenocarcinoma cells; SW480 DNA re-replication, Hoechst DNA content imaging, 48 h; Potency, µM (top dose mostly 46.1 µM), usual class: activators; 340,000 compounds, 1.8% hits; further: nearly all actives have a fitted effect of over 55% in size
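Treated cells incubate 48 hr (37 C, 5% CO2), are stained 40 min with Hoechst, and nuclear fluorescence is enumerated; a rise in nuclei with high DNA signal marks re-replication.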
ELG1 repair inh – qHTS screen for small molecules that inhibit ELG1-dependent DNA repair in human embryonic kidney (HEK293T) cells expressing luciferase-tagged ELG1; AID 504467, 2011; 330,000 compounds, 2.3% hits; HEK293T ELG1-luciferase reporter, luminescence, 16 h; DNA damage induced by 5-fluorouridine; Potency, µM (series often up to 46.1 µM), most hits filed as inhibitors; further: nearly all actives have a fitted effect of over 55% in size
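In this reporter screen, reduction of luminescence relative to DMSO vehicle indicated activity. Compounds and 5-fluorouridine were added together to 2,000 cells per well, incubated for 16 hr at 37 °C, then developed with ONE-Glo.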
A-T KAP1 phos – qHTS Assay for Identifying a Potential Treatment of Ataxia-Telangiectasia | AID 485349, 2010 | Potency, µM (titrated, usually from 57.5 µM), hits mostly activators | 320,000 compounds, 0.19% hits | F2112 A-T fibroblasts, KAP-1 phosphorylation AlphaLISA; neocarzinostatin DNA damage 30 min before lysis; further: nearly all actives have a fitted effect of over 45% in size
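ATM-like activity read as KAP-1 phosphorylation via AlphaLISA donor/acceptor antibody pairs after lysis and 6 hr at 25C. Cells were ATM-null patient fibroblasts (F2112, hTERT), dosed 60 min, then exposed to the DSB inducer NCS for 30 min.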
Large screens that a line does not name were inactive. The call rests on the fitted dose curve; in most records, active means well fitted curve in the direction sought with a large enough effect; inconclusive means small, poorly fitted or top-dose-only effect, or another doubt; inactive means no such curve, though single readings can be large; an effect the other way counts as inactive or inconclusive.

CN(CC(=O)Nc1ccccc1Br)C(=O)CCSc1ccc(F)cc1	none
CN(C(=O)c1ccc2c(c1)OCO2)C1CCS(=O)(=O)C1 (stereo unspecified)	none
COc1ccc(-c2cc(C(F)(F)F)nc(-n3cc(Cl)cn3)n2)cc1	MCF10A rerep inconclusive, SW480 rereplic inconclusive, ELG1 repair inh 23.1µM
c1ccc(C2=NN(c3ccccc3)CC2)cc1	MCF10A rerep 20.6µM, ELG1 genotoxic inconclusive, p53 reactivation inconclusive, SW480 rereplic 16.4µM, ELG1 repair inh inconclusive
CC(Sc1nnc(-c2cccnc2)n1N)C(=O)NCCC1=CCCCC1 (stereo unspecified)	none
CCCS(=O)(=O)c1nc(S(=O)(=O)c2ccc(C)cc2)c(N2CCCC(C)C2)s1 (stereo unspecified)	none
Clc1cc(Cl)c(OCC#CI)cc1Cl	MCF10A rerep 21µM, SW480 rereplic inconclusive (no result: ELG1 genotoxic, p53 reactivation, ELG1 repair inh, A-T KAP1 phos)
Cc1cccc(-n2c(CCN3C(=O)c4ccccc4C3=O)nc3ccccc3c2=O)n1	none
Cc1ccc(O)c(-c2cc(C(=O)Nc3ccc(S(=O)(=O)N4CC(C)OC(C)C4)cc3)[nH]n2)c1 (stereo unspecified)	ELG1 repair inh 8.2µM
CCC(=O)N(Cc1cc2ccccc2[nH]c1=O)C(C)C	ELG1 genotoxic 23.1µM
CCc1sc(C(=O)Nc2ccc(OC)c(S(=O)(=O)N3CCOCC3)c2)cc1C	ELG1 repair inh 8.2µM
O=c1c(-c2ccc(O)cc2)coc2cc(OC3OC(CO)C(O)C(O)C3O)cc(O)c12 (stereo unspecified)	ELG1 genotoxic 15µM, p53 reactivation inconclusive, SW480 rereplic inconclusive, ELG1 repair inh inconclusive
O=C(Cc1ccccc1)NNC(=S)Nc1ccc(Cl)cc1	SW480 rereplic 0.517µM
CC1(C)CC(N2CCCC2)=CC(=[N+]2CCCCCC2)C1	ELG1 repair inh 0.58µM
CCOC(=O)c1c2ccc(OCC(=O)NN)cc2n2ccccc12	MCF10A rerep 16µM, ELG1 repair inh inconclusive
O=C(Nc1ccc(S(=O)(=O)N2CCOCC2)cc1)c1cc(-c2cc(Cl)ccc2O)n[nH]1	MCF10A rerep inconclusive, SW480 rereplic inconclusive, ELG1 repair inh 23µM
C/C(=N\NC(=O)c1c[nH]c2ccccc12)c1ccc(C)o1	ELG1 repair inh inconclusive (no result: A-T KAP1 phos)
C/C(=N/NC(=O)c1ccccn1)c1ccco1	ELG1 repair inh inconclusive
COc1cc2c(cc1OC)C(C)N(C(=O)Nc1ccccc1)CC2 (stereo unspecified)	MCF10A rerep inconclusive, SW480 rereplic 5.2µM, ELG1 repair inh inconclusive
Cc1ccc(/C=N/NC(=O)c2csc3c2CCCC3)cc1	MCF10A rerep 1.3µM, ELG1 genotoxic inconclusive, p53 reactivation inconclusive, SW480 rereplic inconclusive, ELG1 repair inh inconclusive
CCn1c(=N)n(CC(=O)c2ccc(OC)cc2)c2ccccc21	none
CCCCNS(=O)(=O)c1ccc2nc(SCC(=O)Nc3ccccc3Cl)[nH]c2c1	ELG1 repair inh inconclusive
COCCOC(=O)C1=C(C)NC(=O)NC1/C=C/c1ccccc1 (stereo unspecified)	none
ClC(Cl)(c1nnnn1-c1ccccc1)c1nnnn1-c1ccccc1	MCF10A rerep inconclusive, SW480 rereplic 13µM
Cc1cccn2c(=O)c3cc(C(=O)NCc4ccco4)c(=N)n(C(C)C)c3nc12	SW480 rereplic inconclusive, ELG1 repair inh inconclusive
Cc1ccccc1C(=O)N1CCN(c2ccc(NC(=S)NC(=O)c3ccco3)cc2)CC1	ELG1 repair inh inconclusive (no result: p53 reactivation)
C[C@H](O)[C@@H]1C(=O)N2C(C(=O)O)=C(SCCN=CN)C[C@@H]12	none (no result: ELG1 genotoxic, p53 reactivation, ELG1 repair inh, A-T KAP1 phos)
CC(=O)N(c1ccccc1)c1nnc(-c2cnc(C)cn2)s1	ELG1 genotoxic 9.2µM, ELG1 repair inh inconclusive
Cc1ccc(N=Nc2ccc(O)c(/C=N\NC(=O)c3ccc(N)cc3)c2)cc1C	ELG1 genotoxic inconclusive, SW480 rereplic 3.7µM
Cc1ccc(NC(=O)c2ccc([N+](=O)[O-])o2)cc1S(=O)(=O)N1CCOCC1	MCF10A rerep 2.1µM, SW480 rereplic 1.5µM, ELG1 repair inh inconclusive
Cc1cccn2c(/C=N/OCc3cccc(F)c3)c(-c3ccc(Cl)cc3)nc12	MCF10A rerep inconclusive
COc1ccc(-c2nc(Cn3c(SCc4ccc(C)cc4)nc4ccncc43)c(C)o2)cc1OC	MCF10A rerep inconclusive, ELG1 repair inh 13µM
O=C(N=Nc1c(O)[nH]c2ccc(Br)cc12)c1cc(-c2cccs2)nc2ccccc12	MCF10A rerep inconclusive
COc1ccc(-c2c[n+]3c(n2-c2ccccc2)CCCCC3)cc1	ELG1 repair inh inconclusive
CCOc1cc(C2C3=C(CC(C)(C)CC3=O)N(C)C3=C2C(=O)CC(C)(C)C3)ccc1O	SW480 rereplic inconclusive
COc1ccc(-c2cc(C(=O)N3CCN(c4ccccn4)CC3)c3ccccc3n2)cc1	MCF10A rerep inconclusive, p53 reactivation inconclusive, SW480 rereplic 21µM, ELG1 repair inh inconclusive
O=C1CC2(CCN(C(=O)c3cccc(Br)c3)CC2)Oc2ccccc21	none
O=C(Nc1ccc(Oc2cccc(C(F)(F)F)c2)nc1)c1ccco1	ELG1 repair inh 10.3µM
Cc1ccc(CN(C(=O)CNC(=O)c2cccs2)C(C(=O)NCC2CCCO2)c2ccccc2)cc1 (stereo unspecified)	MCF10A rerep inconclusive, ELG1 repair inh 9.2µM
O=C(/C=C\Nc1ccc2c(c1)OCO2)c1ccc(Cl)s1	ELG1 genotoxic 0.82µM, ELG1 repair inh inconclusive
CSCC[C@H](N)C(=O)N1CCC(C(=O)N[C@H](C)C(=O)Nc2ccc(C(C)C)cc2)CC1	ELG1 repair inh inconclusive
Cn1nc(-c2ccccc2)c(CN2CCN(c3ncccn3)CC2)c1Cl	MCF10A rerep inconclusive
Cc1ccc(Nc2nc(N)c(C#N)c(CC#N)c2C#N)cc1	MCF10A rerep 20.6µM, SW480 rereplic inconclusive
Cc1ccccc1OCc1nc2ccccc2c(=O)n1/N=C/c1cn[nH]c1-c1ccc(Br)cc1	MCF10A rerep inconclusive, SW480 rereplic inconclusive, ELG1 repair inh 6.5µM
O=C(N/N=C/C(Cl)=C/c1ccccc1)c1ccc2c(c1)OCO2	MCF10A rerep inconclusive, p53 reactivation inconclusive, SW480 rereplic inconclusive
Cn1nnnc1Sc1ncnc2scc(-c3ccccc3)c12	MCF10A rerep inconclusive, SW480 rereplic 16µM, ELG1 repair inh inconclusive
COc1cc(C(=O)Nc2ccc3ccccc3c2)cc(OC)c1OC	MCF10A rerep 2.59µM, ELG1 genotoxic inconclusive, SW480 rereplic 1.3µM
CC(C)c1cc(C(=O)Nc2ccc3c(c2)OCO3)no1	ELG1 genotoxic 2.1µM, p53 reactivation inconclusive, ELG1 repair inh inconclusive
COc1cc(/C=C/C2=NC(=O)C(C)(C)O2)ccc1O	ELG1 repair inh 26µM
O=C(Nc1cc(Cl)ccc1N1CCOCC1)c1ccc(Br)o1	ELG1 genotoxic 1.2µM, ELG1 repair inh inconclusive
